Experimental findings from PubChem BioAssay are described below.

Activity calls are given as the source filed them. No rule for the calls is given here.

In this assay the test system is Aerobactin synthetase IucA (Klebsiella pneumoniae, hypervirulent). Kind of assay: biochemical IucA inhibition screen of LOPAC library by absorbance (AID 1346212).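 Also: 100% = no compound wells and 0% = no enzyme wells.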 Particulars: IucA enzyme assay, absorbance (OD) readout; hits give low values;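 tested at 8 µM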.
What is called remaining activity is the signal under treatment as a percentage of the control signal. Regarding `C[N+](C)(C)CCOP(=O)(O)OP(=O)([O-])OC[C@H]1O[C@@H](n2ccc(N)nc2=O)[C@H](O)[C@@H]1O`, the remaining activity was 115% (inactive).
`CNC1(C)C2CCC(C2)C1(C)C` (stereo not given): the remaining activity is 96.4% (inactive).
For `COC(=O)C(N)Cc1ccc(Cl)cc1` (stereo not given), the remaining activity is 91.4% (inactive).
Regarding `CC1CCN(CC[C@H]2CCCN2S(=O)(=O)c2cccc(O)c2)CC1`, the remaining activity was 125% (inactive).
As for `Cc1cc(NC(=O)Nc2ccc3c(ccn3C)c2)sn1`, the remaining activity is 122% (inactive).
With `Fc1cccc(/C=N/N=C/c2cccc(F)c2)c1`, the remaining activity was 123% (inactive).
Take `NCCNC(=O)c1ccc(Cl)cc1`: the remaining activity was 88.1% (inactive).
For the compound `CC(=O)O[C@H]1C[C@@H]2CC[C@@H]3[C@H](CC[C@@]4(C)[C@H]3C[C@H]([N+]3(C)CCCCC3)[C@@H]4OC(C)=O)[C@@]2(C)C[C@@H]1[N+]1(C)CCCCC1`, the remaining activity is 121% (inactive).
With `COC(=O)c1c(C)[nH]c(C)c1C(=O)c1ccccc1Cc1ccccc1`, the remaining activity was 96.6% (inactive).
On to `S=C(Nc1ccccc1)Nc1nccs1`, for which the remaining activity is 125% (inactive).
Consider `CN(C)c1nc(N)c(C(=O)N=C(N)N)nc1Cl`, for which the remaining activity is 119% (inactive).
As to `Cc1ccc(O)c(N=Nc2ccccc2)n1`, the remaining activity is 82.6% (inactive).
For the compound `O=c1ccn([C@@H]2O[C@H](COP(=O)(O)OP(=O)(O)O)[C@@H](O)[C@H]2O)c(=O)[nH]1`, the remaining activity was 106% (inactive).
With `Cc1cccc(C#Cc2ccccc2)n1`, the remaining activity was 123% (inactive).
With `OC[C@H]1O[C@@H](n2cnc3c(Nc4ccccc4)ncnc32)[C@H](O)[C@@H]1O`, the remaining activity is 89.3% (inactive).
With `COc1cc2c(cc1OC)[C@@H](c1ccccc1)CN(C)CC2`, the remaining activity was 102% (inactive).
In the case of `CC1=C(C(=O)O)N2C(=O)[C@@H](NC(=O)[C@H](N)C3=CCC=CC3)[C@H]2SC1`, the remaining activity was 113% (inactive).
On to `C[C@H](O)C(=O)C1=Nc2c(nc(N)[nH]c2=O)NC1`, for which the remaining activity was 109% (inactive).
To `N=c1c[n+](N2CCOCC2)[n-]o1` belongs 108% (inactive); to `COc1ccccc1N1CCN(CCN(C(=O)c2ccc(I)cc2)c2ccccn2)CC1`, 122% (inactive); to `CN(CCOc1ccc(C[C@H](Nc2ccccc2C(=O)c2ccccc2)C(=O)O)cc1)c1ccccn1`, 117% (inactive).
For `Clc1ccc(N2CCN(Cc3c[nH]c4ncccc34)CC2)cc1`, the remaining activity is 92% (inactive).
For `N#CC(C#N)=C(N)/C(C#N)=C/c1ccc(O)cc1`, the remaining activity was 117% (inactive).
On to `CNC(=O)c1cc2c(cn1)[nH]c1ccccc12`, for which the remaining activity is 97.3% (inactive).
Consider `CC1=C(CC(=O)O)c2cc(F)ccc2/C1=C\c1ccc(S(C)(=O)=O)cc1`, for which the remaining activity was 93.6% (inactive).
Turning to `Cc1nc2c(OCc3ccccc3)cccn2c1CC#N`, the remaining activity is 126% (inactive).
For `c1cnc(N2CCN(Cc3ccc4c(c3)OCO4)CC2)nc1`, the remaining activity was 102% (inactive).
As to `CC1=C(C(=O)O)N2C(=O)[C@@H](NC(=O)[C@H](N)c3ccccc3)[C@H]2SC1`, the remaining activity was 118% (inactive).
As to `Cc1nc(N=Nc2cc(S(=O)(=O)O)c3cc([N+](=O)[O-])cc(S(=O)(=O)O)c3c2)c(COP(=O)(O)O)c(C=O)c1O`, the remaining activity was 118% (inactive).
On to `Nc1nc(SCc2ccc([N+](=O)[O-])cc2)c2ncn([C@@H]3O[C@H](CO)[C@H](O)C3O)c2n1` (stereo not given in full), for which the remaining activity was 107% (inactive).
Turning to `CN1C2CCC1CC(NC(=O)c1nn(C)c3ccccc13)C2` (stereo not given), the remaining activity was 107% (inactive).
In the case of `OCCN1CCN(CC/C=C2/c3ccccc3Sc3ccc(C(F)(F)F)cc32)CC1`, the remaining activity was 105% (inactive).
For the compound `O=[N+]([O-])c1ccc(CSc2ncnc3c2ncn3[C@@H]2O[C@H](CO)[C@@H](O)[C@H]2O)cc1`, the remaining activity is 126% (inactive).
In the case of `O=S(=O)(c1cccc2cnccc12)N1CCNCC1`, the remaining activity is 121% (inactive).
Consider `O=C(Nc1cccc(C(=O)Nc2ccc(S(=O)(=O)O)c3cc(S(=O)(=O)O)cc(S(=O)(=O)O)c23)c1)Nc1cccc(C(=O)Nc2ccc(S(=O)(=O)O)c3cc(S(=O)(=O)O)cc(S(=O)(=O)O)c23)c1`, for which the remaining activity was 88.6% (inactive).
Then `COc1ccccc1N1CCN(CCN(C(=O)C2CCCCC2)c2ccccn2)CC1`, with 119% (inactive); and `CC(C)(C)c1ccc(/C=C/C(=O)Nc2ccc3c(c2)OCCO3)cc1`, with 107% (inactive).
As for `CNc1ncnc2c1ncn2[C@H]1C[C@H](OP(=O)(O)O)[C@@H](COP(=O)(O)O)O1`, the remaining activity is 124% (inactive).
`CCCC[C@@]1(C2CCCC2)Cc2cc(OCC(=O)O)c(Cl)c(Cl)c2C1=O`: the remaining activity was 106% (inactive).
`CC(Oc1ccc(Oc2cnc3ccc(Cl)cc3n2)cc1)C(=O)O` (stereo not given): the remaining activity was 108% (inactive).
